# TRPV1 ag: human TRPV1 agonism. activation, % at 8.33 µM. 320,000 tested, 0.19% active. AID 540275. TRPV1-expressing cells, Fluo-8 calcium influx, agonist mode. Q8NER1; in the data active = activation above about 80%; inconclusive = between about 30% and that limit
#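 TRPV1-expressing cells were cultured overnight at 35.5C and loaded with Fluo-8 calcium dye for 40 to 90 min at room temperature. After a 10 s baseline, compound was added and calcium influx was read kinetically for 3 min (ex 480/em 520 nm).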
# TRPV1 potentiator: enhances activation of the human vanilloid receptor TRPV1 | Q8NER1 | TRPV1-expressing cells, Fluo-8 calcium influx, capsaicin EC20 potentiation | potentiation, % at 8.33 µM | 320,000 tested, 0.02% active; in the data active = potentiation above about 80%; inconclusive = between about 30% and that limit
#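 Cells expressing TRPV1 were dye-loaded with Fluo-8 and read kinetically: 10 s baseline, 3 min after compound (agonist portion), then 2 min after EC20 capsaicin (allosteric enhancer portion). Calcium-bound dye fluorescence at 480/520 nm.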
# TRPML1 blocker: blocks the human TRPML1 channel. activity change, negative = inhibition, % (concentration not given with the values). TRPML1-inducible cells, Ca2+ dye fluorescence, FDSS; stronger effect = lower value; inhibition of EC80 agonist-evoked calcium signal. 390,000 tested, 0.02% active; in the data active = activity change below about -50%; inconclusive = between about -30% and that limit;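 also: stimulus is agonist 54-4 at its EC80 concentration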
# Target sequence (Q9GZU1 whole entry, looked up): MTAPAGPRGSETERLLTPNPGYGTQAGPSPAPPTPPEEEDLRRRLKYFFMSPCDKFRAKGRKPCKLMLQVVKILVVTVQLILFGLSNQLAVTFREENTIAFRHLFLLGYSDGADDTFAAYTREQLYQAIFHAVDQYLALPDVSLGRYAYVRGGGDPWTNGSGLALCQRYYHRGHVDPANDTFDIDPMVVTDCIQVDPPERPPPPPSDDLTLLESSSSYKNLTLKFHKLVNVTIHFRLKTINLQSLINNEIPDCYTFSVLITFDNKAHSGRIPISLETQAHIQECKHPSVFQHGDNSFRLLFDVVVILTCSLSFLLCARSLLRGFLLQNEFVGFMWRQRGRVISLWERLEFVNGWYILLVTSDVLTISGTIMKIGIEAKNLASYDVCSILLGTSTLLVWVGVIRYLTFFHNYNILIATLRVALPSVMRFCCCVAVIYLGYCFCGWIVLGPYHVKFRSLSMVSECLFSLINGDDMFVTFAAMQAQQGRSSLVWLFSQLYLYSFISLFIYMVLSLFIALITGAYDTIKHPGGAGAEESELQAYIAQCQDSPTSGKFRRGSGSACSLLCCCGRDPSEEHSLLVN
#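 TRPML1-DL cells, Tet-induced overnight (~16 h, 37 °C) at 1,500 cells/well, were loaded with Ca8 no-wash dye plus quencher for 45-90 min at room temperature. Compounds were pinned during FDSS kinetic reading; agonist 54-4 at EC80 (4 uM final) then added.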
# TRPML1 agonist: agonists of human TRPML1 channel; Q9GZU1; TRPML1-expressing cells, Ca2+ dye fluorescence, FDSS; activation, % (concentration not given with the values); 410,000 tested, 0.12% active; in the data active = activation above about 50%; inconclusive = mostly about 30% to 49%
#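 Calcium fluorescence on an FDSS kinetic reader gave the read-out. Tet-induced TRPML1-DL cells were plated overnight, dye-loaded (Ca8 with quencher, 45-90 min, room temperature, dark), then read 110 s after compound addition, and again 110 s after 4uM final 54-4 (EC80).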
# TRHR PAM: allosteric enhancers of human TRH receptor; enhancement, % at 2 µM; TRHR cells, fluo-8 calcium fluorescence, EC20 TRH enhancement; P34981; 360,000 tested, 0.66% active; in the data active = enhancement above about 30%
#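 Enhancer read-out: after compound pinning and an initial kinetic agonist-mode read, an EC20 of TRH (10 nM final) was injected and fluo-8 calcium signal (Ex 480/Em 530) followed at 1 s/cycle for 100 cycles in TRHR-expressing cells.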
# TRHR agonist: TRH receptor (human) agonism | activation, % at 2 µM | P34981 | 360,000 tested, 0.18% active | TRHR cells, calcium flux fluo-8, FDSS agonist mode; in the data active = activation above about 30%
#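 Agonist-mode FDSS calcium read (Ex 480/Em 530, 1 s cycles) in 1536-well TRHR cells with fluo-8 dye, after 10-cycle baseline and 23 nL compound addition; TRH at EC20 (10 nM final) added afterwards for the enhancer phase.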
# Hits are given with their value; n = inactive; u = inconclusive; x = not tested or not shown; ! = not confirmed by another sample. In the library only some 0.99% were active in any assay of this set; here they are far more common.
SMILES,TRPV1 ag,TRPV1 potentiator,TRPML1 blocker,TRPML1 agonist,TRHR PAM,TRHR agonist
CCN1C(=NCc2ccc(OC)cc2)N[C@@H](c2ccccc2)[C@H](C(=O)OC)[C@H]1C,n,u,n,n,30.8,n
CN(C(=O)c1ccc(NC(=O)c2ccco2)cc1)c1ccccc1,n,n,n,n,n,n
CN1CCN(S(=O)(=O)c2ccc(N(C)Cc3ccc(OC(F)F)cc3)c([N+](=O)[O-])c2)CC1,n,n,n,53,n,n
COc1cccc(/C=N/n2c(SC)nnc2-c2ccccc2)c1O,89,n,n,n,n,n
Cc1cc2c(s1)c1cnn(Cc3ccc(F)cc3)c(=O)c1n2C,x,x,x,x,n,n
CCOC(=O)/C(C#N)=C/C=C1/C=CC=CN1C,n,n,n,n,n,n
CCCN1CNc2c(c(=O)[nH]c(=S)n2CCC(C)C)C1,x,x,x,n,x,x
O=C(Nc1cccnc1)c1ccc(N2CCCC2)c([N+](=O)[O-])c1,84,n,n,n,n,n
O=C(O)c1sc2cccc(Cl)c2c1Cl,83,n,n,n,n,n
O=C(NNC(=O)C1CC1c1ccccc1)c1ccccc1F (configuration not stated),n,n,n,n,n,n
CCOC(=O)c1cn(Cc2ccccc2)c(C(=O)OC(C)(C)C)c1O,x,x,n,60.5,x,x
CCNc1ccccc(-c2ccc3ccccc3n2)c1=O,n,n,n,n,n,n
COC(=O)/C=c1/s/c(=C(/C#N)C(=O)N2CCCCC2)n(-c2ccccc2)c1=O,n,n,n,n,n,n
COc1ccc(NC(=O)c2ccco2)cc1NC(=O)c1ccc(OC(C)C)cc1,x,x,n,n,43,n
O=C(Nc1ccc(Br)cc1Cl)c1ccc2c(=O)n3c(nc2c1)CCC3,n,n,n,n,n,n
C=CCN1C=CC(=C/C=C(/C#N)C(=O)OCC)C=C1,n,n,n,u,n,37.0
COc1ccc(OC)c(/C=C/c2nc3ccccc3nc2C)c1,x,x,x,n,x,x
COCCNC(=O)/C(C#N)=C/c1c(N2CCN(C)CC2)nc2c(C)cccn2c1=O,n,n,n,n,n,n
CCCCCCOc1ccc(CC(=O)O)cc1,x,x,x,n,x,x
Cc1cnc(C(=O)OCC(=O)c2cc(C)n(CCc3ccc(F)cc3)c2C)cn1,x,x,n,n,x,x
O=C(NCc1ccccc1)c1cc2ccc3cccnc3c2[nH]1,x,x,n,n,31,n
CCC(C)N1C(=O)/C(=C/c2c(NCCCOC(C)C)nc3c(C)cccn3c2=O)SC1=S (configuration not stated),n,n,n,u,n,34
COc1ccc(-n2nc(C(=O)NCC(=O)NCCCN3CCCCCC3)c3ccccc3c2=O)cc1Cl,n,81.0,n,n,n,n
CCCN1CCN(CCCNC(=O)c2cc3c(s2)-c2ccccc2OC3)CC1,n,n,n,n,37.1!,n
CCc1c(C)c2cc(Cl)c(O)c(CN(CC)CC)c2oc1=O,n,n,n,n,38,n
SMILES,TRPV1 ag,TRPV1 potentiator,TRPML1 blocker,TRPML1 agonist,TRHR PAM,TRHR agonist
COc1cc2c(c(OC)c1)C(c1cccc(F)c1F)CC(=O)N2 (configuration not stated),x,x,n,57.2,n,n
O=C(CNC(=O)c1ccncc1)N/N=C/c1ccccn1,n,n,n,n,n,n
O=C(NCc1ccc(F)cc1)C1CCCN(c2nc3ccsc3c(=O)s2)C1 (configuration not stated),83,n,n,n,n,n
CCc1ccc(/C=N/NC(=O)c2nnn(-c3nonc3N)c2C(C)C)cc1,n,n,n,n,40.8,n
N#CC1=C(N)Oc2cc(O)ccc2C1c1cccnc1 (configuration not stated),n,n,n,n,n,n
CCN1CCc2c(sc(NC(=O)c3ccc(S(=O)(=O)N(CC)c4ccccc4)cc3)c2C(N)=O)C1,n,n,n,61,n,74
CSC1=NSC2=NC(=O)/C(=C/c3coc4ccc(O)cc4c3=O)C(=N)N12,n,n,n,66.8,n,67.8
CC1=CC(C)(C)Nc2ccc(Cc3ccc4c(c3)C(C)=CC(C)(C)N4)cc21,n,n,n,n,38,n
CCOC(=O)Cc1ccc(NC(=O)N2CCC(CN3CCC(C)CC3)CC2)cc1,x,x,n,n,n,n
O=C(O)CCC(=O)N1CCN(Cc2ccc3c(c2)OCO3)CC1,n,n,n,n,31,n

# From PubChem BioAssay
